The source of these data is PubChem BioAssay (NCATS).

Molecules are shown by their SMILES. Several values for one entry are separate records, joined by “and”; a condition that tells them apart may be missing. Equal entries are not always repeated. Results filed as inconclusive are left out. Activity calls are given as the source filed them. Unless noted, the call rests on the fitted dose curve; in most records, active means well fitted curve in the direction sought with a large enough effect; inconclusive means small, poorly fitted or top-dose-only effect, or another doubt; inactive means no such curve, though single readings can be large; an effect the other way counts as inactive or inconclusive.

Experiment [1] deals with Tyrosine-protein kinase Yes (Homo sapiens) (UniProt P07947). Put plainly: qHTS for small molecule inhibitors of Yes1 kinase: Primary Screen (AID 686947). Further: nearly all actives have a fitted effect of over 60% in size. Further: potency means the concentration at half of the fitted maximal effect. The procedure, abridged:
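ADP-Glo luminescence readout; final 4 nM Yes1, 0.1 mM ATP, 0.3 mg/mL poly(E4Y), Tris pH 7.5, MgCl2, DTT, Brij-35. 20 min compound preincubation, 60 min reaction at RT. Normalized to DMSO wells with and without enzyme.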
On the technique in general: In qHTS, concentration-response curves come from the screen itself.

A short description of experiment [2]: qHTS for small molecule inhibitors of Yes1 kinase: Counter Assay (AID 686950).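 Further: no kinase present so only ADP-Glo detection of a fixed ADP amount is tested; luminescence from ADP-Glo reporting ADP in a fixed ATP and ADP mixture; 0% = DMSO wells with ATP plus ADP and -100% = ATP-only wells without ADP.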 In outline:
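Luminescence read-out from ADP-Glo quantifies a fixed ADP amount (0.02 mM ADP with 0.08 mM ATP) after 60 min at room temperature; signal is normalized between DMSO wells with ATP/ADP and with 0.1 mM ATP alone.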

The nature of experiment [3]: qHTS Assay for Identifying Gametocytocidal Compounds (AID 743244). Further: potency means the concentration at half of the fitted maximal effect.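 On max response: on the % scale 0 is the no-effect control and ±100 the full control effect; actives lower the fluorescent signal which means gametocytes are killed.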 Particulars: P. falciparum 3D7 stage III-V gametocytes, alamarBlue, 72 h; max response: stronger effect = lower value. In outline:
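In this qHTS viability screen, late-stage 3D7 gametocytes are incubated with compound for 72 h, then with alamarBlue for 24 h; reduced resorufin fluorescence marks killing.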

Experiment [4] in a line: qHTS profiling for inhibitors of Plasmodium falciparum (3D7) proliferation (AID 743322; call rule not given here;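 further: infected erythrocytes exposed to compound for 72 h before lysis; 100% = DMSO vehicle wells and 0% = 0.29 µM artemisinin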). Particulars: P. falciparum 3D7 proliferation; at 28.7 µM (top of the series) unless noted. In outline:
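Erythrocytes infected with P. falciparum (0.3% parasitemia, 2.5% hematocrit) incubated with compounds 72 h at 37 C, 5% CO2. Lysis with saponin/Triton buffer containing SYBR Green I, overnight at room temperature in the dark; DNA fluorescence (485/535 nm) normalised to 0.29 uM artemisinin and DMSO.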

The nature of experiment [5]: qHTS profiling for inhibitors of Plasmodium falciparum (DD2) proliferation (AID 743323; call rule not given here). Particulars: lower = more inhibition; at 28.7 µM (top of the series) unless noted. In outline: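 Parasite proliferation measured via DNA-dye fluorescence, as uninfected erythrocytes lack DNA. Cultures at 0.3% parasitemia and 2.5% hematocrit incubated 72 h with compound; signal scaled between vehicle and 0.29 uM artemisinin wells.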

Experiment [6] in a line: qHTS assay for environmental chemicals that activate the Aryl hydrocarbon Receptor (AhR) signaling pathway (AID 651777). Further: % of control where 0% means no effect; nearly all actives have a fitted effect of over 15% in size. Particulars: 1A2-DRE human hepatoma cells, luciferase, 24 h; stronger effect = higher value. The procedure, abridged: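 Following a 24 hr incubation with test chemicals at 37 C and 5% CO2, 1A2-DRE human hepatoma cells received One-Glo reagent; after 30 min at room temperature, luciferase output reflected CYP1A2 induction via AhR.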

For experiment [7], the target named is Peroxisome proliferator-activated receptor alpha (Homo sapiens) (UniProt Q07869). The experiment in a line: qHTS assay for small molecule agonists of the peroxisome proliferator-activated receptor alpha (PPARalpha) signaling pathway (AID 651778). Further: % of control where 0% means no effect. Particulars: PathHunter PPARalpha complementation, chemiluminescence, 6 h; stronger effect = higher value. The procedure, abridged:
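Chemiluminescence from complemented enzyme reported PPARalpha activation in cells after 6 hr of compound treatment at 37 C. The detection reagent was incubated for 60 min at room temperature, and compounds were scored as agonists.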

In experiment [8] the target is Nuclear receptor ROR-gamma (Homo sapiens) (UniProt P51449). The experiment in a line: qHTS assay for small molecule antagonists of the retinoid-related orphan receptor gamma (ROR-gamma) signaling pathway (AID 651802). Further: on the % scale 0 is the no-effect control and ±100 the full control effect; nearly all actives have a fitted effect of over 60% in size. The procedure, abridged: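 CHO cells carrying TET-inducible ROR-gamma and an ROR response element–luciferase reporter were exposed to compound, then induced with doxycycline. After 16hr at 37C, luminescence was read; lower signal indicates antagonism.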

The nature of experiment [9]: qHTS assay for small molecule agonists of the antioxidant response element (ARE) signaling pathway measured by Nrf2-dependant transcriptional activity (AID 720636; active means well fitted curve in the direction sought with a large enough effect in the repeat runs; an effect the other way counts as inactive or inconclusive;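 further: HepG2 cells with an ARE-driven luciferase reporter; % of control where 0% means no effect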). The procedure, abridged:
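ONE-Glo luminescence, read 30 min after reagent addition at room temperature, reflected ARE reporter activity in HepG2 cells that had been incubated with compound for 16 hr at 37 C in 1% dialyzed FBS.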

Experiment [10] is described as follows: qHTS assay for small molecule antagonists of the retinoid-related orphan receptor gamma (ROR-gamma) signaling pathway - cell viability counter screen (AID 720652; active means well fitted curve in the direction sought with a large enough effect in the repeat runs; an effect the other way counts as inactive or inconclusive;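 further: compound exposure lasted 16 hr before ATP read; on the % scale 0 is the no-effect control and ±100 the full control effect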). The procedure, abridged:
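Counter screen in CHO cells carrying TET-inducible ROR-gamma and an ROR response element-luciferase reporter; cells plated 5 hr, compound pinned, doxycycline added, then 16 hr at 37 C. Viability read as intracellular ATP by CellTiter-Glo luminescence.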

A short description of experiment [11]: qHTS assay for small molecule agonists of the antioxidant response element (ARE) signaling pathway measured by Nrf2-dependant transcriptional activity - cell viability counter screen (AID 720653; active means well fitted curve in the direction sought with a large enough effect in the repeat runs; an effect the other way counts as inactive or inconclusive; further: on the % scale 0 is the no-effect control and ±100 the full control effect). Particulars: ARE-bla HepG2 viability, CellTiter-Glo ATP luminescence, 16 h; stronger effect = lower value. In outline: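 Cytotoxicity counter screen: intracellular ATP quantified by CellTiter-Glo luminescence in the same ARE-bla HepG2 plates, after 16 h compound exposure and a 2 h beta-lactamase substrate step.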

A short description of experiment [12]: qHTS assay for cell viability of HEK293 cells (AID 743288). Further: on the % scale 0 is the no-effect control and ±100 the full control effect; nearly all actives have a fitted effect of over 50% in size. Particulars: ATP luminescence (CellTiter-Glo), 18 h, stronger effect = lower value. The procedure, abridged:
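Luminescent ATP quantitation served as the viability read-out. Cells (parental HEK293, 2,000/well) received compounds after at least 5 h at 37 C and were exposed for 18 h before a 30 min room-temperature reagent step.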

Experiment [13] is described as follows: qHTS assay for cell viability of the p53RE-bla HCT-116 cell line (AID 743292). Further: on the % scale 0 is the no-effect control and ±100 the full control effect; nearly all actives have a fitted effect of over 55% in size. The procedure, abridged: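 After plating at 4,000 cells per well and a 5 h rest at 37 C, HCT-116 cells carrying p53RE-bla received test chemicals in DMSO. Sixteen hours later at 37 C, CellTiter-Glo was added and luminescence recorded following 30 min at room temperature.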

Sequence of Tyrosine-protein kinase Yes (Homo sapiens) (P07947 whole entry, looked up): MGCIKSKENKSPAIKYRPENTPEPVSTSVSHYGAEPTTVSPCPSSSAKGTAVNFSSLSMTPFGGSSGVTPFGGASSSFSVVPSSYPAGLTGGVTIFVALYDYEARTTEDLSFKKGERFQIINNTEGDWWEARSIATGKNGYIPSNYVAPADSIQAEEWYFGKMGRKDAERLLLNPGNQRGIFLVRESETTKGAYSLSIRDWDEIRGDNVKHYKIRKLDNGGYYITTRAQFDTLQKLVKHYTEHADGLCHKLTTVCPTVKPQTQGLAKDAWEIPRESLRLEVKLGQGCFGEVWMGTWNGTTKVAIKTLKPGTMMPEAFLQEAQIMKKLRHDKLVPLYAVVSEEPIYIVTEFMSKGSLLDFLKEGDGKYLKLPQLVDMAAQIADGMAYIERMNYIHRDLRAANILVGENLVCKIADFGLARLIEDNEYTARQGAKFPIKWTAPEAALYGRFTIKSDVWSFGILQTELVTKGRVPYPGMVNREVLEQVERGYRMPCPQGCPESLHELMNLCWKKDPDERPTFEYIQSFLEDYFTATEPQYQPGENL
Sequence of Peroxisome proliferator-activated receptor alpha (Homo sapiens) (Q07869 whole entry, looked up): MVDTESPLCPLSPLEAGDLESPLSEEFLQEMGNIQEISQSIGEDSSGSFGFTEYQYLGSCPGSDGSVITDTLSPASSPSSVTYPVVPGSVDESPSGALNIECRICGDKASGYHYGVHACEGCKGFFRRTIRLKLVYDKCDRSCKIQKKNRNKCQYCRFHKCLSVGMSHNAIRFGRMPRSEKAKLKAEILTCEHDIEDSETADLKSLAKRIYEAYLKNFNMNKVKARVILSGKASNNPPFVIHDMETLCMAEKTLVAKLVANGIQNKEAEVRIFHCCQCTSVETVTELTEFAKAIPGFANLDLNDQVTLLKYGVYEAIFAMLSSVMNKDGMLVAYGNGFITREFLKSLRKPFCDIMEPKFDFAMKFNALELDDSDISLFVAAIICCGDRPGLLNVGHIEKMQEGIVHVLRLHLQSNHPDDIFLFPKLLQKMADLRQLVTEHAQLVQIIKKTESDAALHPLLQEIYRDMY
Sequence of Nuclear receptor ROR-gamma (Homo sapiens) (P51449 whole entry, looked up): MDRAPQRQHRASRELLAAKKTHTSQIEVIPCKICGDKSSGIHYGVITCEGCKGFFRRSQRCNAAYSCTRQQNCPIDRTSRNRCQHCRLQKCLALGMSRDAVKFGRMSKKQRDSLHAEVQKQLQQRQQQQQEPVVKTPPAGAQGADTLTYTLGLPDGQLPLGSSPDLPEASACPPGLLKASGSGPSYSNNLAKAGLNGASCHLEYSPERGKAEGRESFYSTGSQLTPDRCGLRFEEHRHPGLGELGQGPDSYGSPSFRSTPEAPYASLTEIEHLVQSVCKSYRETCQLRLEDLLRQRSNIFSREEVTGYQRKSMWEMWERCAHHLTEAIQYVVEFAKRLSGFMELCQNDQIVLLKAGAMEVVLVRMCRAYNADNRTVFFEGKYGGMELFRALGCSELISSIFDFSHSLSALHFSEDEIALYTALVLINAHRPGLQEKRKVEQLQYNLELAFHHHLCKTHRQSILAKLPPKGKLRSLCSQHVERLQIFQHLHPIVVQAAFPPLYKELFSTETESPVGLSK

On to `CC1=C[C@@H]2[C@@H]([C@@H](O)C[C@@]3(C)[C@H]2C[C@@H](C)[C@]3(O)C(=O)CO)[C@@]2(C)Cc3cnn(-c4ccccc4)c3C=C12`, for which the Potency entry in experiment [1] was “inactive”. Further, in experiment [2], the call was inactive. For the same molecule, the max response in experiment [3] was -28.3% (inactive). In experiment [4], the remaining parasite growth % (stronger effect = lower value) was 0.407%. Moreover, the activity, percent of control in experiment [5] was -0.0711%.
With `C[C@@H]1C[C@H]2[C@@H]3CCC4=CC(=O)C=C[C@]4(C)[C@@]3(F)[C@@H](O)C[C@]2(C)[C@@]1(O)C(=O)CO`, in experiment [6], the activation was -0.0369% (inactive) and 0.315% (inactive). Also, the max response in experiment [7] was -0.146% (inactive) and 1.68% (inactive); in [11], -1.58% (inactive) and -7.2% (inactive); in experiment [12], -1.33% (inactive) and -8.25% (inactive). In addition, the result in [8], in [9], in experiment [10] and in experiment [13] was inactive.
With `OCCn1cc(-c2ccc3c(c2)CCC3=NO)c(-c2ccncc2)n1`, the Potency result in experiment [1] was “inactive”. Also, the molecule was classed as inactive in [2]. The max response in [3] was 8.08% (inactive). In addition, the remaining parasite growth % (stronger effect = lower value) in experiment [4] stood at 89.8%. In experiment [5], the activity, percent of control came out at 97.1%.
Regarding `Cc1csc(-c2nnc(Nc3ccc(Oc4ncccc4-c4ccnc(N)n4)cc3)c3ccccc23)c1`, the Potency result in experiment [1] was “inactive”. The result in [2] was inactive. In addition, the max response in [3] was 10.6% (inactive). Besides, in [4], the remaining parasite growth % (stronger effect = lower value) was 93.3%. The activity, percent of control in [5] is 85.6%.
Consider `Cc1ccc(NC(=O)c2ccc(CN3CCN(C)CC3)cc2)cc1Nc1nc(-c2cccnc2)cs1`, for which the Potency in experiment [1] was 345 nM (active). Besides, in [2], the outcome was inactive. Further, the remaining parasite growth % (stronger effect = lower value) in experiment [4] was determined as 0.463%. Further, the activity, percent of control in experiment [5] was 5.7%.
Regarding `CCCCOCCOc1nc(-c2ccc(C(=O)O)c(F)c2)sc1C`, the result in experiment [2] was inactive. In addition, in experiment [3], the max response is 43.8% (inactive). For the same molecule, the remaining parasite growth % (stronger effect = lower value) in experiment [4] came to 105%. Besides, the activity, percent of control in [5] came to 99.2%.
`O=C(Nc1cccc2c(=O)cc(-c3nn[nH]n3)oc12)c1ccc(OCCCCc2ccccc2)cc1`: the max response in [3] was 38.4% (inactive).
For `COc1cc([C@@H]2c3cc4c(cc3[C@@H](O[C@@H]3O[C@@H]5CO[C@@H](C)O[C@@H]5[C@H](O)[C@@H]3O)[C@H]3COC(=O)[C@H]23)OCO4)cc(OC)c1O`, the remaining parasite growth % (stronger effect = lower value) in [4] amounted to 51.5% [at 9.63 µM]. The activity, percent of control in experiment [5] is 47.3% [at 9.63 µM].
On to `CN(C)CCN(C)C(=O)c1ccc(NC(=O)Nc2ccc(-c3nc(N4CCOCC4)c4ccn(CC(F)(F)F)c4n3)cc2)cc1`, for which, in [2], the result was inactive. The Potency in experiment [3] is 23500 nM (active). For the same molecule, the remaining parasite growth % (stronger effect = lower value) in [4] is -0.909%. Moreover, the activity, percent of control in [5] is 0.114%.
Turning to `CCCCN(CCCC)CC(O)c1cc(Cl)cc2c1-c1ccc(Cl)cc1C2=Cc1ccc(Cl)cc1` (centres undefined), in experiment [3], the Potency was 59 nM (active).
On to `C=C[C@@H]1CN2CCC1C[C@@H]2C(O)c1ccnc2ccc(OC)cc12` (some centres undefined), for which the remaining parasite growth % (stronger effect = lower value) in experiment [4] is 2.76%. Besides, the activity, percent of control in experiment [5] turned out to be 2.53%.
`C[C@@H](O[C@H]1OCCN(Cc2n[nH]c(=O)[nH]2)[C@@H]1c1ccc(F)cc1)c1cc(C(F)(F)F)cc(C(F)(F)F)c1`: the remaining parasite growth % (stronger effect = lower value) in [4] was 16.5%. In experiment [5], the activity, percent of control was determined as 26.1%.
On to `COc1ccc(-c2nc3ccc(C4=NNC(=O)CC4C)cc3[nH]2)cc1` (centres undefined), for which the max response in experiment [3] was 13.2% (inactive).
For the molecule `O=C(Nc1ccc(OC(F)(F)F)cc1)c1sccc1NCc1ccnc2ccccc12`, the molecule was called inactive in [2]. In addition, in experiment [3], the max response was 8.87% (inactive). In addition, the remaining parasite growth % (stronger effect = lower value) in [4] was 71.5%. Also, the activity, percent of control in experiment [5] stood at 75.1%.
Take `CC(C)(CO)[C@@H](O)C(=O)NCCC(=O)O`: in experiment [3], the max response is -8.71% (inactive).
Still for that read-out and setting: as for `N#Cc1c(N(CC(=O)O)CC(=O)O)sc(C(=O)O)c1CC(=O)O`, the figure is -8.64% (inactive).
For the molecule `CN(C)CC[C@H](CSc1ccccc1)Nc1ccc(S(=O)(=O)NC(=O)c2ccc(N3CCN(Cc4ccccc4-c4ccc(Cl)cc4)CC3)cc2)cc1[N+](=O)[O-]`, the remaining parasite growth % (stronger effect = lower value) in experiment [4] came to 11.6%. For the same molecule, in experiment [5], the activity, percent of control came to 9.74%.
In the case of `CN(C)CCOc1ccc(-c2nc(-c3ccc4c(c3)CCC4=NO)c(-c3ccncc3)[nH]2)cc1`, the result in experiment [2] was inactive.
`CC(C)CN(C[C@@H](O)[C@H](Cc1ccccc1)NC(=O)O[C@H]1CO[C@H]2OCC[C@H]21)S(=O)(=O)c1ccc(N)cc1`: the max response in experiment [3] was -5.35% (inactive).
